Inconclusive results are not listed. Entries that show only a call come without a potency. The source made the active and inactive calls. Calls follow the shape of the dose curve; as a rule, active = well fitted inhibition curve with a large enough effect; inconclusive = small, poorly fitted or top-dose-only effect; inactive = flat fitted curve, though single readings scatter.
Potency is read from the fitted curve at half-maximal effect.

The assay relates to JCK. Put plainly: qHTS profiling for inhibitors of Plasmodium falciparum proliferation (AID 504749). Also: nearly all actives have a fitted effect of over 60% in size. To be noted: P. falciparum in erythrocytes, SYBR Green DNA, 72 h; series mostly up to 28.7 µM. In a few lines:
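Three-day growth assay of blood-stage parasites in erythrocytes (0.3% parasitemia, 2.5% hematocrit) at 37 C, 5% CO2, quantified by SYBR Green DNA staining after overnight detergent lysis.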
In general terms: qHTS replaces the single test concentration by a dilution series.
With `CC(=O)O[C@H]1C[C@@H]2CC[C@@H]3[C@H](CC[C@@]4(C)[C@H]3C[C@H]([N+]3(C)CCCCC3)[C@@H]4OC(C)=O)[C@@]2(C)C[C@@H]1N1CCCCC1`, the Potency entry is “inactive”.
For `CCNC(=O)NCc1cccc(Cl)c1`, the Potency entry is “inactive”.
Turning to `CCOc1ccccc1OCCN[C@H](C)Cc1ccc(OC)c(S(N)(=O)=O)c1`, the Potency result is “inactive”.
Turning to `CC(=O)O[C@]1(C(C)=O)CC[C@H]2[C@@H]3C=C(Cl)C4=CC(=O)CC[C@]4(C)[C@H]3CC[C@@]21C`, the Potency entry is “inactive”.
As to `CCOC(=O)Nc1ccc2c(c1)N(C(=O)CCN1CCOCC1)c1ccccc1S2`, the Potency entry is “inactive”.
Under `CC[N+](C)(CC)CCOC(=O)C(O)(c1ccccc1)C1CCCCC1` (configuration not stated) stands “inactive”; under `CC(C)=CCOc1ccc(/C=C/C(=O)c2ccc(OCC=C(C)C)cc2OCC(=O)O)cc1`, “inactive”; under `O=C(CN1CCN(Cc2ccc3c(c2)OCO3)CC1)N1c2ccccc2Sc2ccccc21`, “inactive”.
Turning to `CCC(C(=O)OCCOCCN(CC)CC)c1ccccc1` (configuration not stated), the Potency result was “inactive”.
Under `O=C(NC1CCN(CCc2c[nH]c3ccccc23)CC1)c1ccccc1` stands “inactive”.
With `NC(=O)C1(N2CCCCC2)CCN(CCCC(=O)c2ccc(F)cc2)CC1`, the Potency result is “inactive”.
Turning to `CN1CCN(C2=Nc3ccccc3Sc3ccc(Cl)cc32)CC1`, the Potency result was “inactive”.
Take `Cc1ccc2c(Br)cc(Br)c(O)c2n1`: the Potency is 10 µM (active).
For `CCCCCCCCCCCCOCCOCCOCCOCCOCCOCCOCCOCCOCCO`, the Potency result is “inactive”.
Consider `CN1CCC(OC(c2ccccc2)c2ccccc2)CC1`, for which the Potency result was “inactive”.
In the case of `COC(=O)C(c1ccccc1Cl)N1CCc2sccc2C1` (configuration not stated), the Potency entry is “inactive”.
As for `Cc1cc2c(OCC(CNC(C)(C)C)OC(=O)c3ccccc3)cccc2[nH]1` (configuration not stated), the Potency entry was “inactive”.

The record behind these values is PubChem BioAssay (NCATS).
